Calls of active or inactive are those of the source.
Legend:
[1] = binders of probe aFSTL3 on microarray, primary screen, stem cell growth factor project, biochemical, small-molecule microarray, fluorescence 635/667 (AID 1064); conditions: higher = more signal;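 note: measures binding of the biotinylated anti-FSTL3 antibody to printed compounds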
[2] = binders from COS7 lysate, DM2A8 probe, primary screen, torsin A project, cell lysate, small-molecule microarray, fluorescence 635/667 (AID 1065); conditions: higher = more signal, COS7 lysate expressing mutant human TOR1A
[3] = binders of probe aFGF2 on microarray, primary screen, stem cell growth factor project, biochemical, small-molecule microarray, fluorescence 635/667 (AID 1067); conditions: higher = more signal;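 note: measures binding of biotinylated aFGF2 protein to printed compounds on slides; z-score merges feature fluorescence and signal-to-noise across triplicate slides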
[4] = binders of probe aFGF10 on microarray, primary screen, stem cell growth factor project, biochemical, small-molecule microarray, fluorescence 635/667 (AID 1071); conditions: higher = more signal;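 note: score merges 667 nm spot intensity and signal to noise from triplicate slides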
[5] = biological target: Neurogenic locus notch homolog protein 2 (Homo sapiens) (UniProt Q04721); assay: Notch2 binders on small-molecule microarrays, primary screen, biochemical, small-molecule microarray, 635 nm fluorescence, stem cell growth factors (AID 1073); conditions: Notch2 binding, higher = more signal
[6] = biological target: Pro-neuregulin-1, membrane-bound isoform (Homo sapiens) (UniProt Q02297); assay: NRG1 binders on small-molecule microarrays, primary screen, psychiatric disease protein project, biochemical, small-molecule microarray, fluorescence 635/667 (AID 1075); conditions: NRG1 binding, 635 nm fluorescence, higher = more signal;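 note: score combines 667 nm spot fluorescence with signal to noise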
[7] = test system: Neuregulin-1 EGF-like domain; assay: binders of neuregulin-1 EGF-like domain, primary screen, biochemical, small-molecule microarray, 635 nm fluorescence (AID 1081); conditions: small-molecule microarray binding, higher = more signal;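 note: binding of the protein to compounds printed on small-molecule microarray slides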
[8] = FRG1 promoter luciferase signal modulators, primary screen, FRG1 inhibition for FSHD, cell-based, C2C12 myotubes, firefly/Renilla luciferase, luminescence (AID 1084); conditions: higher = more signal, called active from +8 up or from −8 down
[9] = binders of probe aFST on microarray, primary screen, stem cell growth factor project, biochemical, small-molecule microarray, fluorescence 635/667 (AID 1086); conditions: higher = more signal;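 note: score merges 667 nm fluorescence with signal-to-noise of each printed compound spot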
[10] = binders of probe aHhip on microarray, primary screen, stem cell growth factor project, biochemical, small-molecule microarray, fluorescence 635/667 (AID 1087); conditions: higher = more signal;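 note: score merges spot fluorescence at 667nm with spot signal to noise ratio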
[11] = test system: PRMT1 (protein arginine N-methyltransferase 1); assay: PRMT1 binders on small-molecule microarrays, primary screen, biochemical, small-molecule microarray, 635 nm fluorescence (AID 1088); conditions: small-molecule microarray binding, higher = more signal;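 note: binding of Prmt1 protein to compounds spotted on small-molecule microarray slides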
[12] = yeast growth modulation, basal conditions, primary screen, YJM789 clinical isolate, OD600, 24 h (AID 1089);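 note: growth of clinical yeast isolate S. cerevisiae YJM 789 seeded 1000 cells per well; test concentration not given here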; conditions: S. cerevisiae YJM789 growth, higher = more signal, called active from +8 up or from −8 down
[13] = fission yeast growth modulation, primary screen, strain 972, OD600, 24 h, no modulator (AID 1090);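 note: basal condition with compound alone and no growth modifier present; test concentration not given here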; conditions: S. pombe 972 growth, higher = more signal, called active from +8 up or from −8 down
[14] = S. cerevisiae growth modulation with rapamycin, primary screen, strain BY4716, OD600, 96 h (AID 1091); conditions: higher = more signal, called active from +8 up or from −8 down; note: test concentration not given here
[15] = biological target: Torsin-1A-interacting protein 2 (Homo sapiens) (UniProt Q8NFQ8); assay: LULL1 binders on small-molecule microarray, primary screen, cell lysate, human LULL1 lysate, 635/667 nm fluorescence (AID 1092); conditions: hLULL1 lysate binding, 635 nm fluorescence, higher = more signal;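 note: probe is lysate of COS7 cells overexpressing human LULL1; score merges per-feature 667 nm fluorescence with signal-to-noise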
[16] = E. coli growth modulation, two-sided OD650, primary screen, E. coli filamentation project, strain DRC41, 24 h (AID 1093); conditions: OD650, 24 h, higher = more signal, called active from +8 up or from −8 down;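 note: MC1000 strain lacking acrAB efflux and sulA so SOS filamentation is blocked; test concentration not given here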
[17] = small-molecule microarray binders of probe aLefty2, primary screen, biochemical, biotinylated probe, 635/667 nm fluorescence (AID 1094); conditions: higher = more signal;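 note: score merges spot fluorescence near 667 nm with spot signal-to-noise ratio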
[18] = test system: Noggin (protein binding on small-molecule microarray); assay: Noggin binders on small-molecule microarray, primary screen, biochemical, 635/667 nm fluorescence (AID 1095); conditions: 635 nm fluorescence, higher = more signal;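 note: score merges 667 nm feature fluorescence with signal to noise over triplicate slides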
[19] = biological target: Neurogenic locus notch homolog protein 3 (Homo sapiens) (UniProt Q9UM47); assay: NOTCH3 binders on small-molecule microarray, primary screen, biochemical, 635/667 nm fluorescence (AID 1096); conditions: NOTCH3 binding, 635 nm fluorescence, higher = more signal
[20] = small-molecule microarray binders of probe aEGFR, primary screen, biochemical, biotinylated probe, 635/667 nm fluorescence (AID 1097); conditions: higher = more signal;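 note: probe is a biotinylated anti-EGFR antibody binding compounds printed on slides; score combines fluorescence near 667 nm and signal to noise of each spot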

Chain of Pro-neuregulin-1, membrane-bound isoform (Homo sapiens) (Q02297 whole entry, looked up, the tested form may be a part, canonical isoform): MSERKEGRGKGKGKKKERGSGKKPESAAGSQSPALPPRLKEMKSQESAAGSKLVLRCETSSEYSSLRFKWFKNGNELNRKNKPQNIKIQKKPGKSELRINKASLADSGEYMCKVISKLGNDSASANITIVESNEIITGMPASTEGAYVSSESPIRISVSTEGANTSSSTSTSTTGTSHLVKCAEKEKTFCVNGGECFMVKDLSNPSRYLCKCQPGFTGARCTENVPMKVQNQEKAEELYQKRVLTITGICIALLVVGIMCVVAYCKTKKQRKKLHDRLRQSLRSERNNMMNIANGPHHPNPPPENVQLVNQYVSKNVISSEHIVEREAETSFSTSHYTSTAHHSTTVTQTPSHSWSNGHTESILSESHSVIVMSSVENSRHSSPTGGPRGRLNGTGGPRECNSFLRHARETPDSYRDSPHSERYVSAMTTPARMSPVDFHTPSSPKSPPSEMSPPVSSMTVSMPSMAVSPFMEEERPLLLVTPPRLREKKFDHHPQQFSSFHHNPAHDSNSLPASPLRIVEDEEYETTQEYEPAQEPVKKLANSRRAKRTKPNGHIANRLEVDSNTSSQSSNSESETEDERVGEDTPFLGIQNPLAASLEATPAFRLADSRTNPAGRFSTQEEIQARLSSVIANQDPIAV
Chain of Neurogenic locus notch homolog protein 2 (Homo sapiens) (Q04721 whole entry, looked up, canonical isoform): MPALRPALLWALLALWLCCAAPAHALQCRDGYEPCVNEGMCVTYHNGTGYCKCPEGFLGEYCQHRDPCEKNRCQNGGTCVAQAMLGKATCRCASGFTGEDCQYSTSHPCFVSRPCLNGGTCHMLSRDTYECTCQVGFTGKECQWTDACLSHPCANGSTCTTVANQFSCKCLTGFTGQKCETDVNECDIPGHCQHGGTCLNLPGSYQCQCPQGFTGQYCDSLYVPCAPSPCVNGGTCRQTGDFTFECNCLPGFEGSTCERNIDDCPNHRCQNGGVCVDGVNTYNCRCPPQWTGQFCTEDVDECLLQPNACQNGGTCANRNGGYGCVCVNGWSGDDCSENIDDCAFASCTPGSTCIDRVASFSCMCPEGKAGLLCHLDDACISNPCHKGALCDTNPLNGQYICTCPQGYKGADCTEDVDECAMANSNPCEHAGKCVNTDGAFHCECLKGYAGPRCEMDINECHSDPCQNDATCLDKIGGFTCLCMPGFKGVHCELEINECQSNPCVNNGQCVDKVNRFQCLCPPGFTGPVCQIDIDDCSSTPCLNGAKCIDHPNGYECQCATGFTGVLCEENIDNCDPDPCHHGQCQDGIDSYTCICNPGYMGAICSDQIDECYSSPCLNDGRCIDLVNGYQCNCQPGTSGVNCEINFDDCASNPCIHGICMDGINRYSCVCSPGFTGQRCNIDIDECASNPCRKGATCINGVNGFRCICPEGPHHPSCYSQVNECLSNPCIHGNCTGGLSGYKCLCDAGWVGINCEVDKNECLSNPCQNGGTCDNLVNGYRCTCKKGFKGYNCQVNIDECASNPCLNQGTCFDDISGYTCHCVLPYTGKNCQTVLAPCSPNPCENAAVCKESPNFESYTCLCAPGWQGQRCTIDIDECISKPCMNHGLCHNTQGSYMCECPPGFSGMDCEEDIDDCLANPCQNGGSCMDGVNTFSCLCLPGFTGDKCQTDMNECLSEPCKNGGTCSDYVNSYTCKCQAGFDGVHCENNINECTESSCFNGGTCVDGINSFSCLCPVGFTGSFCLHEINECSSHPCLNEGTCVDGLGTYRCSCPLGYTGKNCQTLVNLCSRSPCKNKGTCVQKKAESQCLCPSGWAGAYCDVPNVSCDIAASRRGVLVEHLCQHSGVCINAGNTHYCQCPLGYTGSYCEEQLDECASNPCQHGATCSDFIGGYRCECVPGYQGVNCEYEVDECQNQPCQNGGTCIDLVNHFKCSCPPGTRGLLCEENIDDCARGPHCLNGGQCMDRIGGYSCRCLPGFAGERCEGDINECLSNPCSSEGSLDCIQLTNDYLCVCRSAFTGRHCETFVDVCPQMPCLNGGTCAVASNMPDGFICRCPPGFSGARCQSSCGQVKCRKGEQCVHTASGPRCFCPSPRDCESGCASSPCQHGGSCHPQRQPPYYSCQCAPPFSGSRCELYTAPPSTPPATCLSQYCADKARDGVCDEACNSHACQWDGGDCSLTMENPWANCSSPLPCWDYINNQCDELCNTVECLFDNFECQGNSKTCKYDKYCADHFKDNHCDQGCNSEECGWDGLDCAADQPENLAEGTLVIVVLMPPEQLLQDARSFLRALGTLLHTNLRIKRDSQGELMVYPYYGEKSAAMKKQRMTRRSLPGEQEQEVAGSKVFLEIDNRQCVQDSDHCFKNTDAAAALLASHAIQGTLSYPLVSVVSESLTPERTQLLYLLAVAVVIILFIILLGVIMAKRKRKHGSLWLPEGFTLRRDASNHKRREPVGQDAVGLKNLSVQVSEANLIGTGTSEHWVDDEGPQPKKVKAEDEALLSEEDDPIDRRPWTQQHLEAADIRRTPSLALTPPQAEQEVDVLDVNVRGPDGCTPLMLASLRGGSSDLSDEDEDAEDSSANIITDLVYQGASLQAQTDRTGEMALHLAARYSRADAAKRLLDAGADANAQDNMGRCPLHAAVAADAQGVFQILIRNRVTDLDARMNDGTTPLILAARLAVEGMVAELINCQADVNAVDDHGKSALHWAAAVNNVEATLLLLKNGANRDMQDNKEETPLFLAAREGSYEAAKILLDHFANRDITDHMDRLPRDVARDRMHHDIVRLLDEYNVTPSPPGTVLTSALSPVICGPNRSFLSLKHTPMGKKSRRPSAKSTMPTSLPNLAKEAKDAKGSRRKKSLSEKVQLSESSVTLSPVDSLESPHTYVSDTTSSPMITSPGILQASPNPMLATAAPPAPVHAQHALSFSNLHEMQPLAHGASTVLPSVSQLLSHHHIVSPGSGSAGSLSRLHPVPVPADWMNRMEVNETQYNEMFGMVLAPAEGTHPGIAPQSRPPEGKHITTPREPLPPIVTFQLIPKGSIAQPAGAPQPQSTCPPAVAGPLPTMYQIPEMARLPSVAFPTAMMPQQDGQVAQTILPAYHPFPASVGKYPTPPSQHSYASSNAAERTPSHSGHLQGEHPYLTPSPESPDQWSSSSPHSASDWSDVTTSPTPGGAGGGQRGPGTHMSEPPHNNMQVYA
Chain of Torsin-1A-interacting protein 2 (Homo sapiens) (Q8NFQ8 whole entry, looked up): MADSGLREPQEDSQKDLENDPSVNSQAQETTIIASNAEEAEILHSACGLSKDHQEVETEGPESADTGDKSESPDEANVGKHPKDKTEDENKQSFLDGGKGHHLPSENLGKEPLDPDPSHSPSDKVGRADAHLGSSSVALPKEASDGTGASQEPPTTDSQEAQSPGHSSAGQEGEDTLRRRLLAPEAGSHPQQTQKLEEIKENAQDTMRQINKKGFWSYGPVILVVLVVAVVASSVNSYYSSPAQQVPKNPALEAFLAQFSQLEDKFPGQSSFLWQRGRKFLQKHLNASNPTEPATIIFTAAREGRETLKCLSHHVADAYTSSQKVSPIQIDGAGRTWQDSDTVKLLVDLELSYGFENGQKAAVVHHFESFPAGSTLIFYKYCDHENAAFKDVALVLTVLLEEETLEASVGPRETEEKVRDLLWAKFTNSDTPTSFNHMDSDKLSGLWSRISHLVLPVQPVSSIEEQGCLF

SMILES | composite z-score [1] | composite z-score [2] | composite z-score [3] | composite z-score [4] | composite z-score [5] | composite z-score [6] | composite z-score [7] | z-score [8] | composite z-score [9] | composite z-score [10] | composite z-score [11] | z-score [12] | z-score [13] | z-score [14] | composite z-score [15] | z-score [16] | composite z-score [17] | composite z-score [18] | composite z-score [19] | composite z-score [20]
CCO[C@H](c1cc(OC)cc([N+](=O)[O-])c1OC)[C@H](C)C=CCC(=O)OC | -0.413 | 0.13 | -0.22 | -0.0567 | -0.3 | -0.264 | -0.997 | 0.157 (inactive) | -0.185 | -0.479 | 1.11 | -0.57 (inactive) | -1.18 (inactive) | -0.187 (inactive) | -0.746 | 0.545 (inactive) | -0.233 | 0.927 | 0.0565 | -0.123
CC[C@@H](c1ccccc1)n1c(=O)n2n(c1=O)[C@H]1[C@H](O)[C@@H]3O[C@@H]3C(=NOC[C@@H](O)COCc3ccco3)[C@H]1CC2 | -0.437 | 0.615 | -0.116 | 0.25 | -1.17 | -0.552 | 0.727 | 0.0269 (inactive) | -0.113 | -0.741 | -0.862 | -0.697 (inactive) | -0.552 (inactive) | -0.624 (inactive) | -1.1 | 0.568 (inactive) | -0.215 | 0.0447 | -0.979 | -0.185
C#CCCCON=C1C[C@@H](O)[C@@H](O)[C@@H]2[C@@H]3C(=O)N(CCC(=O)OCC)C(=O)[C@@H]3CC[C@H]12 | -0.467 | 0.294 | -0.0502 | 0.481 | 0.872 | 0.64 | 0.685 | -1.41 (inactive) | 0.593 | -0.0994 | 1.48 | -1.64 (inactive) | -1.32 (inactive) | -0.947 (inactive) | 1.28 | 0.299 (inactive) | -0.104 | 0.4 | 1.1 | -0.0419
COc1ccc(O[C@@H]2[C@H](O)CO[C@H]2C=Cc2ccccc2)cc1 | -0.323 | 0.26 | -0.113 | 0.649 | -0.625 | 0.0515 | -0.839 | -1.39 (inactive) | -0.367 | -0.0994 | 0.619 | -2.63 (inactive) | -3.17 (inactive) | -0.856 (inactive) | 0.108 | 0.473 (inactive) | -0.214 | 0.146 | -0.167 | -0.148
COC(=O)CC=C[C@@H](C)[C@@H](C=NOC[C@H]1O[C@H](c2ccccc2)C=C[C@@H]1Oc1ccc(OC)cc1)OC | -0.309 | -0.0766 | -0.14 | 0.304 | -0.639 | -0.549 | -0.282 | 0.532 (inactive) | -0.251 | 0.0373 | -0.356 | -0.337 (inactive) | 0.427 (inactive) | 0.439 (inactive) | -0.072 | -0.19 (inactive) | -0.258 | 0.0133 | -1.13 | -0.253
CCC=CCCC(OC(=O)c1ccc(Br)cc1)C1=CCCCC1=O (stereo not given) | 0.122 | 0.333 | 0.543 | -0.0363 | -0.164 | 0.714 | 0.878 | 0.796 (inactive) | 0.336 | 0.0826 | 1.33 | -1.32 (inactive) | -5.44 (inactive) | -2.98 (inactive) | 1.35 | -0.133 (inactive) | -0.0018 | 0.493 | 0.554 | -0.0187
COC(=O)[C@H](C)NC(=O)CCC1CC(OC(=O)NCc2ccc3c(c2)OCO3)CC2(CCCC(COC(=O)NCCc3ccccc3OC)O2)O1 (stereo not given in full) | -0.587 | 0.172 | -0.171 | 0.16 | 0.138 | 0.597 | 0.751 | 1.06 (inactive) | -0.17 | 0.0274 | 0.472 | -1.21 (inactive) | 0.124 (inactive) | -0.167 (inactive) | 1.89 | 0.872 (inactive) | -0.166 | 0.181 | 0.0607 | -0.0798
Cc1cc2c(nc1C)CCCN2CC(O)CN1CCCc2nc(C)c(C)cc21 | 0.472 | 1.49 | 0.178 | 0.204 | 0.4 | 0.752 | 0.998 | -0.0397 (inactive) | 0.759 | 1.35 | 0.692 | 0.623 (inactive) | 0.73 (inactive) | -0.238 (inactive) | 1.89 | -0.605 (inactive) | 0.256 | 0.256 | 0.625 | -0.002
COC(=O)CC=C[C@@H](C)[C@@H](C=NO[C@@H](C)c1cn([C@H](CO)Cc2ccccc2)nn1)OC | -0.446 | 1.68 | -0.119 | -0.0052 | 0.0576 | -0.0718 | -0.265 | -0.839 (inactive) | 0.0066 | -0.34 | 1.05 | -2.66 (inactive) | -2.01 (inactive) | -0.773 (inactive) | 0.579 | -0.673 (inactive) | -0.173 | 0.719 | 0.627 | -0.114
CCN1C(=O)[C@H]2[C@H]3[C@H](O)[C@H](O)CC(=O)[C@@H]3CC[C@H]2C1=O | -0.676 | 0.0277 | -0.0692 | 0.463 | 0.575 | 0.379 | 1.01 | -0.136 (inactive) | 0.276 | -0.226 | 0.705 | 0.0074 (inactive) | -0.268 (inactive) | -0.139 (inactive) | 1.36 | 0.439 (inactive) | -0.145 | 0.441 | 0.717 | -0.0115

Reference: PubChem BioAssay
